From PubChem BioAssay (NCI) come the findings set out here.

What all share (assay): NCI-60 one-dose screen, 48 h (100 = growth as untreated, 0 = no growth, -100 = all killed)
Holding throughout (settings): 10 µM unless noted

The test system of assay [1] is NCI-H23 lung.
Assay [2] deals with NCI-H226 lung.
For assay [3], the system named is NCI-H322M lung.
Assay [4] deals with HOP-62 NSCLC.
The test system of assay [5] is NCI-H460 lung.
The subject of assay [6] is HOP-92 NSCLC.
Assay [7] relates to NCI-H522 lung.
Assay [8] deals with A549/ATCC NSCLC.
The test system of assay [9] is 786-0 renal.
Assay [10] concerns COLO 205 colon.
For assay [11], the system named is DU-145 prostate.
Assay [12] has as its system K-562 leukemia.
Assay [13] has as its system MALME-3M melanoma.
For assay [14], the system named is MDA-MB-231 breast.
For assay [15], the system named is RXF 393 renal.
Assay [16] has as its system SF-268 CNS.
The subject of assay [17] is SF-295 CNS.
Assay [18] deals with SF-539 CNS.
Assay [19] relates to UACC-257 melanoma.
For assay [20], the system named is M14 melanoma.

About 83,000 compounds went through this panel and 20% of them were active in at least one assay; those are over-represented in the sample as a whole.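 The test compound was applied at a single concentration to cells in 96-well plates for 48 hours, and percent growth was recorded.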 Values without a mark were called inactive. The source made the active and inactive calls. How the source made its calls: active means growth percent below 10; inactive means the rest.

Consider `CCC1C(=O)COC1=O` (stereo not given), for which the growth is 95.7% in assay [1]; 100% in [2]; 104% in [3]; 77.1% in [4]; 105% in [5]; 80.6% in [6]. In addition, the growth was 77.7% in assay [7]; 64.1% in assay [8]; 101% in [9]; 100% in assay [10]; 108% in assay [11]; 92% in [12]. Also, the growth is 99.3% in assay [13]; -22.4% (active) in [14]; 122% in assay [15]; 101% in assay [16]; 97.9% in [17]; 105% in assay [18]. Moreover, the growth in [19] is 81.8%; in assay [20], 93.2%.

Regarding `O=C1CCC/C=C\C[C@H]2C=C(Cl)C(=O)/C2=C/C[C@H](CCCCC(F)(F)F)OC(=O)CCC/C=C\C[C@H]2C=C(Cl)C(=O)/C2=C/C[C@H](CCCCC(F)(F)F)O1`, the growth was -35.2% [7.5 µM] (active) in assay [1]; -19.3% [7.5 µM] (active) in [2]; -36.9% [7.5 µM] (active) in [3]; -29.9% [7.5 µM] (active) in [4]; -33.2% [7.5 µM] (active) in assay [5]; -58.4% [7.5 µM] (active) in [6]. In addition, the growth in [7] was -62.2% [7.5 µM] (active); in assay [8] it was -44.5% [7.5 µM] (active); in [9] it was -55% [7.5 µM] (active); in [10], -57.2% [7.5 µM] (active); in assay [11], 0.342% [7.5 µM] (active); in [12] it was 1.45% [7.5 µM] (active). In addition, the growth in assay [13] was -18.2% [7.5 µM] (active); in [14] it was -22.9% [7.5 µM] (active); in [15], -92% [7.5 µM] (active); in assay [16] it was 6.24% [7.5 µM] (active); in assay [17] it was -37.6% [7.5 µM] (active); in [18] it was -12.5% [7.5 µM] (active). Moreover, the growth was -55.3% [7.5 µM] (active) in assay [19] and -62.1% [7.5 µM] (active) in [20].

In the case of `Oc1cccc2ccc(N/N=C/c3cc(CN4CCCCC4)c(O)c4ncccc34)nc12`, the growth in [1] was -10.8% (active); in assay [2], -30% (active); in assay [3], 25.5%; in assay [4], 1.83% (active); in [5], -40.3% (active); in assay [6], 36.9%. For the same compound, the growth in [7] was -16% (active); in assay [8] it was -10.3% (active); in assay [9] it was 5.33% (active); in [10], 8.41% (active); in [11] it was 24.1%; in [12], 13.1%. The growth is 19.1% in [13]; -4.71% (active) in assay [14]; 9.94% (active) in assay [15]; 12.6% in [16]; -5.38% (active) in assay [17]; 4.73% (active) in assay [18]. Further, the growth in assay [19] was 13.4%; in assay [20], -24.8% (active).

Regarding `Cc1ccc(-c2nc([P+](c3ccccc3)(c3ccccc3)c3ccccc3)c(N3C[C@H]4C[C@H](C3)c3cccc(=O)n3C4)o2)cc1`, the growth was 82.3% in assay [1]; 108% in [2]; 94.3% in assay [3]; 90.4% in assay [4]; 105% in [5]; 62.6% in assay [6]. Moreover, the growth is 74.3% in assay [7]; 99.1% in assay [8]; 97.1% in assay [9]; 48.9% in assay [10]; 98.3% in [11]; 47.3% in [12]. In addition, the growth in assay [13] is 74.5%; in assay [14], 90.9%; in assay [15], 79.8%; in assay [16], 91.1%; in assay [17], 96.1%; in assay [18], 99.7%. The growth is 37.5% in assay [19] and 82.3% in assay [20].

As for `Cc1ccc(NC2CC(=O)N(c3c(C)cc(C)cc3C)C2=O)c(C)c1` (stereo not given), the growth in assay [1] was 108%; in [2], 109%; in assay [3], 101%; in assay [4], 110%; in [5] it was 108%; in assay [6] it was 94.5%. For the same compound, the growth in assay [7] was 98.6%; in assay [8], 102%; in assay [9], 105%; in assay [10] it was 123%; in assay [11], 105%; in [12], 98.2%. Besides, the growth in assay [13] was 97.7%; in assay [14] it was 103%; in assay [15] it was 124%; in [16], 101%; in assay [17] it was 111%; in assay [18], 102%. Besides, the figures for the growth in assay [19] and in assay [20] were 99.6% and 107%, respectively.

Consider `Cc1ccc(-c2ccc(/C=C(\C#N)c3nc(-c4ccco4)cs3)o2)cc1`, for which the growth in assay [1] was 95%; in assay [2], 92.7%; in assay [3], 90.2%; in assay [4], 97.5%; in [5], 99.3%; in [6] it was 100%. Besides, the growth in [7] is 96.4%; in assay [8], 103%; in assay [9], 106%; in [10], 99.1%; in assay [11] it was 108%; in [12] it was 95%. Further, the growth in [13] was 109%; in assay [14], 93%; in assay [15] it was 136%; in assay [16] it was 107%; in assay [17] it was 96.6%; in assay [18] it was 103%. Besides, the figures for the growth in assay [19] and in assay [20] were 113% and 93.7%, respectively.

In the case of `C=C(C)[C@@H]1CC[C@]2(C)CC[C@]3(C)[C@H](CC[C@@H]4[C@@]5(C)CCCNC(C)(C)[C@@H]5CC[C@]43C)[C@@H]12`, the growth in assay [1] was 94.1%; in assay [2], 96.5%; in assay [3], 99.5%; in [4], 101%; in [5], 48.4%; in assay [6], 76.6%. Moreover, the growth in assay [7] was 106%; in assay [8], 51.3%; in assay [9], 102%; in [10], 8.77% (active); in assay [11], 75.6%; in assay [12], 4.15% (active). In addition, the growth was 88.9% in [13]; 96.7% in assay [14]; 88.4% in assay [15]; 104% in assay [16]; 106% in [17]; 98.2% in [18]. For the same compound, the growth in assay [19] was 107%; in assay [20], 79.6%.
